In PubChem BioAssay AID1159580 (chemical genetic matrix, 2015):
The campaign covered roughly 5,500 compounds. About 2,000 (36%) were called active. Not shown: some 18% with an inconclusive outcome. Cut-off read from the data, not from the text of the source: active = normalized growth mostly below about 0.91 (no sharp cut-off); inconclusive = no clear call, values can overlap the other calls; inactive = mostly above about 0.92. Some of the results follow.

Assay: chemical genetic growth profiling, strain panel (AID 1159580);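 note: tested at 20 µM; growth read once vehicle control cultures reached saturation at 30 °C; 1 = growth at the plate median or of vehicle wells; lower values mean less growth of the strain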
Details: S. cerevisiae deletion strains, growth OD

Measured: normalized growth

CC(O)C(C)OC(=O)[C@@H]1C[C@@H]2c3cccc4c3c(cn4C(C)C)C[C@H]2N(C)C1 (stereo partly drawn)
inactive: locus YAL040C, strain CLN3, hits give low values 0.977 | locus YCL061C, strain MRC1 (second series), hits give low values 0.98 | locus YDR363W, strain ESC2, hits give low values 0.996 | locus YER002W, strain NOP16, hits give low values 1 | locus YNL175C, strain NOP13, hits give low values 1 | locus YNL197C, strain WHI3, hits give low values 0.991 | locus YNL224C, strain SQS1, hits give low values 1.01 | locus YNL322C, strain KRE1, hits give low values 0.973 | locus YOR083W, strain WHI5 (second series), hits give low values 0.99 | locus YPL055C, strain LGE1, hits give low values 1

C[C@@H]1CC2C3CCC4=CC(=O)C=C[C@]4(C)[C@@]3(F)[C@@H](O)C[C@]2(C)[C@@]1(O)C(=O)CO (stereo partly drawn)
inactive: locus YAL021C, strain ccr4, hits give low values 0.96 | locus YAL026C, strain drs2, hits give low values 0.988 | locus YAL030W, strain snc1, hits give low values 0.969 | locus YBL061C, strain skt5, hits give low values 0.976 | locus YBR009C, strain hhf1, hits give low values 0.989 | locus YBR023C, strain chs3, hits give low values 0.999 | locus YBR171W, strain sec66, hits give low values 0.947 | locus YBR231C, strain swc5, hits give low values 0.978 | locus YBR279W, strain paf1, hits give low values 1 | locus YCL011C, strain gbp2, hits give low values 0.988 | locus YCL016C, strain dcc1, hits give low values 1.03 | locus YCL069W, strain vba3, hits give low values 0.975 | locus YCR088W, strain abp1, hits give low values 0.978 | locus YDL005C, strain med2, hits give low values 0.966 | locus YDL040C, strain nat1, hits give low values 0.964 | locus YDR001C, strain nth1, hits give low values 0.966 | locus YDR069C, strain doa4, hits give low values 0.96 | locus YDR137W, strain rgp1, hits give low values 1.02 | locus YDR159W, strain sac3, hits give low values 0.968 | locus YDR195W, strain ref2 0.948 | locus YDR297W, strain sur2, hits give low values 0.988 | locus YDR334W, strain swr1, hits give low values 0.957 | locus YDR335W, strain msn5, hits give low values 0.976 | locus YDR392W, strain spt3, hits give low values 1.06 | locus YEL003W, strain gim4, hits give low values 0.973 | locus YEL037C, strain rad23, hits give low values 0.974 | locus YEL061C, strain CIN8 (second series), hits give low values 0.976 | locus YER015W, strain faa2, hits give low values 0.995 | locus YER016W, strain bim1, hits give low values 1.03 | locus YER111C, strain swi4, hits give low values 0.971 | locus YER155C, strain BEM2 (second series), hits give low values 0.958 | locus YFR010W, strain ubp6, hits give low values 0.958 | locus YGL167C, strain pmr1, hits give low values 0.957 | locus YGL173C, strain kem1, hits give low values 0.964 | locus YGL227W, strain vid30, hits give low values 0.987 | locus YGL240W, strain doc1, hits give low values 0.966 | locus YGL253W, strain hxk2, hits give low values 1 | locus YHR013C, strain ard1, hits give low values 0.995 | locus YHR027C, strain rpn1, hits give low values 0.993 | locus YHR030C, strain SLT2, hits give low values 1.02 | locus YHR079C, strain IRE1, hits give low values 1.01 | locus YHR142W, strain chs7, hits give low values 0.948 | locus YJL092W, strain hpr5, hits give low values 0.964 | locus YJL095W, strain BCK1 (second series), hits give low values 0.967 | locus YJL095W, strain BCK1, hits give low values 1.02 | locus YJL115W, strain asf1, hits give low values 0.976 | locus YJL129C, strain trk1, hits give low values 0.976 | locus YJL154C, strain vps35, hits give low values 0.951 | locus YJL164C, strain tpk1, hits give low values 1.01 | locus YJL166W, strain qcr8, hits give low values 0.916 | locus YJR066W, strain TOR1, hits give low values 0.997 | locus YKL160W, strain elf1, hits give low values 0.989 | locus YKR026C, strain gcn3, hits give low values 0.98 | locus YKR091W, strain srl3, hits give low values 0.961 | locus YLL001W, strain dnm1, hits give low values 0.911 | locus YLL026W, hits give low values 0.985 | locus YLL041C, strain sdh2, hits give low values 0.972 | locus YLR027C, strain aat2, hits give low values 0.976 | locus YLR113W, strain HOG1, hits give low values 1.03 | locus YLR221C, strain rsa3, hits give low values 1.02 | locus YLR258W, strain gsy2, hits give low values 0.987 | locus YLR262C, strain YPT6 (second series), hits give low values 0.943 | locus YLR320W, strain mms22, hits give low values 1 | locus YLR342W, strain FKS1, hits give low values 0.951 | locus YLR357W, strain rsc2, hits give low values 0.966 | locus YLR370C, strain arc18, hits give low values 0.996 | locus YLR384C, strain iki3, hits give low values 0.982 | locus YML120C, strain ndi1, hits give low values 0.969 | locus YMR058W, strain fet3, hits give low values 0.981 | locus YMR125W, strain sto1, hits give low values 0.951 | locus YMR129W, hits give low values 0.993 | locus YMR205C, strain PFK2, hits give low values 0.969 | locus YMR231W, strain pep5, hits give low values 0.96 | locus YNL071W, strain lat1, hits give low values 0.971 | locus YNL183C, strain NPR1, hits give low values 0.965 | locus YNL209W, strain ssb2, hits give low values 0.997 | locus YNL248C, strain rpa49, hits give low values 1.01 | locus YNL322C, strain KRE1 (second series), hits give low values 0.962 | locus YNR049C, strain mso1, hits give low values 0.984 | locus YOR001W, strain rrp6, hits give low values 0.976 | locus YOR070C, strain gyp1, hits give low values 0.997 | locus YOR080W, strain dia2, hits give low values 0.948 | locus YOR083W, strain WHI5, hits give low values 0.968 | locus YOR106W, strain vam3, hits give low values 0.933 | locus YOR231W, strain MKK1, hits give low values 1.01 | locus YOR265W, strain rbl2, hits give low values 0.986 | locus YOR270C, strain vph1, hits give low values 0.955 | locus YOR290C, strain snf2, hits give low values 1.02 | locus YPL051W, strain arl3, hits give low values 1.01 | locus YPL078C, strain atp4, hits give low values 0.928 | locus YPL106C, strain sse1, hits give low values 0.981 | locus YPL240C, strain hsp82, hits give low values 0.98 | locus YPL256C, strain CLN2, hits give low values 1.01
